Data: PubChem BioAssay (NCI)
About 83,000 compounds went through this panel and 20% of them were active in at least one assay; those are over-represented in the sample as a whole.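 Testing used 96-well plates and a 48-hour single-concentration exposure. Example: -40 means 40% of the starting cells died.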

Columns and labels:
Assay in all cases: NCI-60 one-dose screen, 48 h (100 = growth as untreated, 0 = no growth, -100 = all killed); active means growth percent below 10; inactive means the rest
786-0 renal = conditions: 10 µM unless noted
DU-145 prostate = conditions: 10 µM unless noted
MDA-MB-231 breast = conditions: 10 µM unless noted
SF-268 CNS = conditions: 10 µM unless noted
SF-539 CNS = conditions: 10 µM unless noted
M14 melanoma = conditions: 10 µM unless noted
HCT-15 colon = conditions: 10 µM
SNB-19 CNS = conditions: 10 µM unless noted
UACC-62 melanoma = conditions: 10 µM unless noted
SN12C renal = conditions: 10 µM unless noted
ACHN renal = conditions: 10 µM unless noted
MOLT-4 leukemia = conditions: 10 µM
OVCAR-8 ovarian = conditions: 10 µM unless noted
SK-OV-3 ovarian = conditions: 10 µM unless noted
NCI/ADR-RES ovarian = conditions: 10 µM unless noted
T-47D breast = conditions: 10 µM unless noted
MDA-MB-435 melanoma = conditions: 10 µM unless noted
SW-620 colon = conditions: 10 µM unless noted
HCT-116 colon = conditions: 10 µM unless noted
KM12 colon = conditions: 10 µM unless noted

Measured: growth

CC12CCC(=O)C=C1CCC1C2CCC2(C)C(C(=O)COC(=O)Cc3ccc(N(CCCl)CCCl)cc3)CCC12 (stereo not given)
inactive: 786-0 renal 93.7% | DU-145 prostate 109% | MDA-MB-231 breast 108% | SF-268 CNS 77.9% | SF-539 CNS 63% | M14 melanoma 104% | HCT-15 colon 86.2% | SNB-19 CNS 96.2% | UACC-62 melanoma 66.3% | SN12C renal 73.2% | ACHN renal 40.3% | MOLT-4 leukemia 49.5% | OVCAR-8 ovarian 79.1% | SK-OV-3 ovarian 90% | NCI/ADR-RES ovarian 91.8% | T-47D breast 89.2% | MDA-MB-435 melanoma 96.1% | SW-620 colon 75.6% | HCT-116 colon 82.4% | KM12 colon 101%

CC(=O)C1C(=O)N(C)C(=O)N(C)C1=O
inactive: 786-0 renal 107% | DU-145 prostate 111% | MDA-MB-231 breast 117% | SF-268 CNS 113% | SF-539 CNS 92% | M14 melanoma 110% | HCT-15 colon 93.4% | SNB-19 CNS 110% | UACC-62 melanoma 110% | SN12C renal 104% | ACHN renal 95.4% | MOLT-4 leukemia 104% | OVCAR-8 ovarian 109% | SK-OV-3 ovarian 115% | NCI/ADR-RES ovarian 113% | T-47D breast 106% | MDA-MB-435 melanoma 94.4% | SW-620 colon 103% | HCT-116 colon 106% | KM12 colon 107%

N#[N+]c1nc2nc(N)[nH]c(=O)c2[nH]1
inactive: 786-0 renal 102% | DU-145 prostate 105% | MDA-MB-231 breast 107% | SF-268 CNS 104% | SF-539 CNS 101% | M14 melanoma 100% | HCT-15 colon 97.9% | SNB-19 CNS 99.8% | UACC-62 melanoma 97.7% | SN12C renal 99.9% | ACHN renal 99.6% | MOLT-4 leukemia 103% | OVCAR-8 ovarian 100% | SK-OV-3 ovarian 94.2% | NCI/ADR-RES ovarian 101% | T-47D breast 100% | MDA-MB-435 melanoma 100% | SW-620 colon 97.9% | HCT-116 colon 96.8% | KM12 colon 108%
